{"source": "PubChem BioAssay AID1851", "about": "(National Center for Advancing Translational Sciences (NCATS), 2009)", "note": "“And” between values parts separate entries of the source, which are not always exact repeats. Identical values can stand only once. The whole screen tested about 16,000 compounds, of which about 4,000 (25%) were called active. Not shown: some 26% with an inconclusive outcome. Calls follow the shape of the dose curve; as a rule, active = well fitted curve in the direction sought with a large enough effect; inconclusive = small, poorly fitted or top-dose-only effect, or effect the other way; inactive = no such curve, though single readings can be large or run the other way. A selection follows. More than one record can exist for a structure, and the calls need not agree."}
{"target": "Cytochrome P450 2C9 (Homo sapiens) (UniProt P11712)", "sequence (P11712 whole entry, looked up)": "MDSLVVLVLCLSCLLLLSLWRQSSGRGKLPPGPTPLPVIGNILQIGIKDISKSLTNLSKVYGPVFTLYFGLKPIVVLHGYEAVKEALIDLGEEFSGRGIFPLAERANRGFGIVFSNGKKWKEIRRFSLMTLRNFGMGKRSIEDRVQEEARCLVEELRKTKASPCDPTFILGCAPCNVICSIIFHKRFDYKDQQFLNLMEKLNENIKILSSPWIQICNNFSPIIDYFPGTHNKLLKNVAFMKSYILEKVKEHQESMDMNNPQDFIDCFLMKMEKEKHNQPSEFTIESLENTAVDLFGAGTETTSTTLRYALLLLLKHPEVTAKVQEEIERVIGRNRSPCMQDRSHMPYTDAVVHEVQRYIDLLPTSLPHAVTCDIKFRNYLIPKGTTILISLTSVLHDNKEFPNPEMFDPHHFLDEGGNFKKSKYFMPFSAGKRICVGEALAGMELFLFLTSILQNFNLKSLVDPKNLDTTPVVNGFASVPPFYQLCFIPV", "experiment": "Cytochrome panel assay with activity outcomes; as to activity, negative = inhibition: % is scaled to controls: 0 for no effect and ±100 for the full control effect", "details": "recombinant CYP, pro-luciferin dealkylation, luminescence, p450-cyp2c9; series mostly up to 57.1 µM", "protocol": "The P450 gene superfamily is involved in the metabolism and clearance of xenobiotics. This assay used various human CYP P450 isozymes to measure the dealkylation of various pro-luciferin substrates to luciferin. The luciferin is then measured by luminescence after the addition of a luciferase detection reagent. Pro-luciferin substrate concentration in the assay was equal to its KM for its CYP P450 isozyme. Inhibitors and some substrates limit the production of luciferin, and decrease measured luminescence.\nNCGC Assay Protocol Summary:\n1, Reagent, 2 uL, Isozyme and Pro-Luciferin\n2, Library compounds, 23 nl, 40 uM to 0.24 nM dilution series\n3, Controls, 23 nl, Isozyme specific inhibitor\n4, Reagent, 2 uL, NADPH regeneration solution\n5, Incubation time, 60 min, Isozyme specific temperature\n6, Reagent, 4ul, Detection reagent\n7, Incubation time, 20 min, Isozyme specific temperature\n8, Detection, 1 sec, ViewLux luminescent read\nThe luciferase-based P450-GloTM Screening Systems were obtained from Promega (Madison, WI) for CYP 1A2 (V9770), CYP 2C9 (V9790), CYP2 C19 (V9880), CYP 2D6 (V9890), and CYP 3A4 Luciferin-PPXE (V9910) and were adapted for 1,536-well microplates and an automated protocol. The control compounds furafylline for 1A2 (F124), sulfaphenazole for CYP 2C9 (S0758), ketoconazole for CYP 2C19 (K1003), quinidine for 2D6 (Q3625), and ketoconazole for 3A4 (K1003) were purchased from Sigma Aldrich (St. Louis, MO). Recombinant P450 enzymes were obtained from baculovirus constructs expressed in insect cells (BD/Gentest).\nMedium-binding white solid Kalypsys plates used. Mixtures kept on ice. 1A2: 10 nM 1A2, 100 uM Luc-ME, 100 mM KPO4; 2C9: 10 nM 2C9, 100 uM Luc-H, 25 mM KPO4; 2C19: 5 nM 2C19, 10 uM Luc-H EGE, 50 mM KPO4; 2D6: 5 nM 2D6, 30 uM Luc-ME EGE, 100 mM KPO4; 3A4: 10 nM, 25 uM Luc-PPXE. All amounts are reflected in their final concentration, working concentration is 2x.\nNADPH regeneration solution: 1.3 mM NADP+, 3.3 mM glucose-6-phosphate, 3.3 mM MgCl2, 0.4 U/mL glucose-6-phosphate dehydrogenase for all isozymes, 200 mM KPO4 for 3A4. Mixture prepared at RT but kept on ice during automated run.\nRT incubation in auxilliary plate hotel for 1A2, 2D6, and 3A4; 37C for 2C9 and 2C19.\nKeywords: P450, CYP1A2, CYP2C19, CYP2C9, CYP2D6, CYP3A4, Luciferase, MLSMR, MLSCN, NIH Roadmap, qHTS, NCGC"}
{"compound": "CN(N=O)C(=O)N[C@H]1C(O)OC(CO)[C@@H](O)[C@H]1O", "note": "(some centres undefined)", "activity, negative = inhibition": "inactive"}
{"compound": "O=C(Nc1ccc(C(F)(F)F)cc1)c1cccn(Cc2ccc3c(c2)OC(F)(F)O3)c1=O", "AC50": "8.91 µM (active)"}
{"compound": "CS(=O)(=O)O[C@H]1CN2CCC1CC2", "activity, negative = inhibition": "8.53% [at 11.4 µM] (inactive)"}
{"compound": "N=C(N)n1cc(/C=N\\N=C(N)N)cn1", "activity, negative = inhibition": "5.35% [at 11.4 µM] (inactive)"}
{"compound": "NC(N)=NN=Cc1c(Cl)cccc1Cl", "activity, negative = inhibition": "inactive"}
{"compound": "COc1cc(C(=O)OC2C[C@H]3CC[C@@H](C2)N3C)ccc1O", "note": "(some centres undefined)", "activity, negative = inhibition": "7.43% [at 25.6 µM] (inactive)"}
{"compound": "Cc1ccc(S(=O)(=O)NCC2CCC(C(=O)N3CCC4(CC3)OCCO4)CC2)cc1", "note": "(centres undefined)", "activity, negative = inhibition": "inactive"}
{"compound": "O=c1cc(-c2ccc(O)cc2)oc2c([C@H]3O[C@@H](CO)[C@@H](O)[C@@H](O)[C@@H]3O)c(O)cc(O)c12", "activity, negative = inhibition": "inactive"}
{"compound": "O=[As](O)(O)c1ccc2nc3cc([As](=O)(O)O)ccc3nc2c1", "activity, negative = inhibition": "1.65% [at 11.4 µM] (inactive)"}
{"compound": "Cc1ccc(N2C(=O)/C(=C/c3ccc(CN(CCC#N)S(C)(=O)=O)o3)C(=O)NC2=S)cc1C", "AC50": "12.6 µM (active)"}
{"compound": "CN(C(=O)Cc1ccc(Cl)c(Cl)c1)[C@@H](CN1CCCC1)c1cccc(OCC(=O)O)c1", "activity, negative = inhibition": "inactive"}
{"compound": "CCCCCCCCC(=O)NCc1ccc(O)c(OC)c1", "AC50": "3.16 µM (active)"}
{"compound": "C=CCN1C[C@H](C)N([C@H](c2ccc(C(=O)N(CC)CC)cc2)c2cccc(OC)c2)C[C@H]1C", "activity, negative = inhibition": "inactive"}
{"compound": "CN(C)CCN(C)CCc1ccc(Cl)c(Cl)c1", "activity, negative = inhibition": "inactive"}
{"compound": "COc1ccccc1CC1C(=O)C2CCN1CC2", "note": "(centres undefined)", "activity, negative = inhibition": "inactive"}
{"compound": "O=C(Nc1ccc(F)cc1F)c1cccnc1Oc1cccc(C(F)(F)F)c1", "activity, negative = inhibition": "inactive"}
{"compound": "CCCCCCCC/C=C\\CCCCCCCC(N)=O", "activity, negative = inhibition": "inactive"}
{"compound": "Cc1nccc2c1[nH]c1ccccc12", "activity, negative = inhibition": "inactive"}
{"compound": "CC(C)c1ccc(C(c2c(O)c3ccccc3oc2=O)c2c(O)c3ccccc3oc2=O)cc1", "AC50": "3.16 µM (active)"}
{"compound": "COc1cc(-c2ccc(=O)[nH]n2)ccc1OC(F)F", "activity, negative = inhibition": "inactive"}
{"compound": "CCCN1CCC[C@H](c2cccc(O)c2)C1", "activity, negative = inhibition": "inactive"}
{"compound": "CCCCn1c(N)c(C(=O)NCc2cccs2)c2nc3ccccc3nc21", "AC50": "14.1 µM (active)"}
{"compound": "Clc1ccc(C2=CCC[C@H]3CC[C@@H]2N3)cn1", "activity, negative = inhibition": "inactive"}
{"compound": "O=C(Cn1ncc2ccsc2c1=O)N1CCC2(CC1)OCCO2", "activity, negative = inhibition": "inactive"}
{"compound": "CCc1ccc(CCN2CCCCC2)nc1", "activity, negative = inhibition": "-14.9% [at 11.4 µM] (inactive)"}
{"compound": "O=C(CCCN1CCC2(CC1)C(=O)NCN2c1ccccc1)c1ccc(F)cc1", "activity, negative = inhibition": "inactive"}
{"compound": "C[N+]1(C)[C@@H]2CC[C@H]1CC(OC(=O)[C@@H](CO)c1ccccc1)C2", "note": "(some centres undefined)", "activity, negative = inhibition": "inactive"}
{"compound": "Cc1nc(N)sc1CCN", "activity, negative = inhibition": "inactive"}
{"compound": "N#CCCCC[N+]12CN3CN(CN(C3)C1)C2", "activity, negative = inhibition": "6.4% [at 11.4 µM] (inactive)"}
{"compound": "Nc1ccccc1O.O.O=C(O)[C@H]1[O][Sb][O][C@H]1C(=O)O", "activity, negative = inhibition": "14.2% [at 11.4 µM] (inactive)"}
{"compound": "Cc1cc(C)c(C#N)c(SCC(=O)c2ccc(Cl)cc2Cl)n1", "AC50": "5.01 µM (active)"}
{"compound": "C/C=C(\\C)C(=O)O[C@@H]1C(C)=C2[C@H]([C@@H]1OC(=O)CCCCCCC)[C@@](C)(OC(C)=O)C[C@@H](OC(=O)CCC)[C@@]1(O)[C@H]2OC(=O)[C@]1(C)O", "AC50": "31.6 µM (active)"}
{"compound": "CC(C)C[C@H](NP(=O)(O)O[C@@H]1O[C@@H](C)[C@@H](O)[C@@H](O)[C@H]1O)C(=O)N[C@@H](Cc1c[nH]c2ccccc12)C(=O)O", "activity, negative = inhibition": "inactive"}
{"compound": "N[C@H](CCl)C(=O)O", "activity, negative = inhibition": "inactive"}
{"compound": "COc1cc(CCN)c(OC)c(OC)c1", "activity, negative = inhibition": "-1.31% [at 11.4 µM] (inactive)"}
{"compound": "CC(C)Oc1cccnc1N(C)C1CCN(Cc2ccccc2)CC1", "activity, negative = inhibition": "inactive"}
{"compound": "C(=C/c1ccccc1)/CN1CCN(CCOC(c2ccccc2)c2ccccc2)CC1", "AC50": "5.01 µM (active)"}
{"compound": "Cc1nc2sccc2c(=O)n1-c1ccccc1Cl", "activity, negative = inhibition": "inactive"}
{"compound": "COC(=O)Nc1nc2ccc(C(=O)c3cccs3)cc2[nH]1", "activity, negative = inhibition": "inactive"}
{"compound": "CC(=O)N1CCC2(CC1)CC(=O)c1cc(OCC(=O)N3CCN(C)CC3)ccc1O2", "activity, negative = inhibition": "inactive"}
{"compound": "CC[C@@]1(O)C(=O)OCc2c1cc1n(c2=O)Cc2cc3ccccc3nc2-1", "activity, negative = inhibition": "inactive"}
{"compound": "CO[C@H]1C=C2CCN(C)[C@@H]2[C@@H]2c3cc4c(cc3C(=O)O[C@H]21)OCO4", "activity, negative = inhibition": "inactive"}
{"compound": "CC[C@H](Oc1ccc(Cl)cc1)C(=O)OC1C[C@H]2CC[C@@H](C1)N2C", "note": "(some centres undefined)", "AC50": "0.1 µM (active)"}
{"compound": "C[N+](C)(C)CCCCCC[N+](C)(C)C", "activity, negative = inhibition": "inactive"}
{"compound": "O=[N+]([O-])c1ccc(S(=O)(=O)Cc2ccccc2)c([N+](=O)[O-])c1", "AC50": "3.16 µM (active)"}
{"compound": "CC(C)[C@]1(O)[C@@H](OC(=O)c2ccc[nH]2)[C@]2(O)[C@@]3(C)C[C@@]4(O)O[C@@]5([C@H](O)[C@@H](C)CC[C@]35O)[C@]2(O)[C@]41C", "activity, negative = inhibition": "13.6% [at 11.4 µM] (inactive)"}
{"compound": "CC[C@@]1(c2ccc(N)cc2)CCC(=O)NC1=O", "activity, negative = inhibition": "inactive"}
{"compound": "O=C(C1CC(=O)N(C2CCCC2)C1)N1CCC2(CC1)OCCO2", "note": "(centres undefined)", "activity, negative = inhibition": "inactive"}
{"compound": "O=C(Oc1ccccc1)N1CCC2(CCN(Cc3nccs3)CC2)CC1", "activity, negative = inhibition": "inactive"}
{"compound": "CN1[C@H]2CC(=O)C[C@@H]1[C@@H](O)C2", "activity, negative = inhibition": "inactive"}
{"compound": "CC(=O)c1ccc2c(c1)N(CCCN(C)C)c1ccccc1S2", "activity, negative = inhibition": "20.6% [at 25.6 µM] (inactive)"}
{"compound": "c1ccc2c(c1)OC[C@@H](C1=NCCN1)O2", "AC50": "inactive and 31.6 µM (active)"}
{"compound": "CC[C@]1(C2=NCCN2)Cc2ccccc2O1", "activity, negative = inhibition": "inactive"}
{"compound": "CCN1C[C@@]2(COC)CC[C@H](O)[C@@]34[C@@H]2C[C@@H]([C@@H]13)[C@]1(O)C[C@@H](OC)C2C[C@H]4[C@H]1[C@H]2OC(C)=O", "activity, negative = inhibition": "inactive"}
{"compound": "COc1cc2c(cc1O)C[C@H]1c3c(cc(O)c(OC)c3-2)CCN1C", "activity, negative = inhibition": "-0.572% [at 25.6 µM] (inactive)"}
{"compound": "Oc1ccc2c3c1O[C@H]1c4oc5ccccc5c4C[C@]4(O)[C@H](C2)N(CC2CC2)CC[C@@]314", "activity, negative = inhibition": "inactive"}
{"compound": "COc1ccc(NC(=O)NC2CC3CCCC(C2)N3Cc2ccccc2)cc1", "note": "(centres undefined)", "activity, negative = inhibition": "inactive"}
{"compound": "O=[N+]([O-])c1cc([As](=O)(O)O)ccc1O", "activity, negative = inhibition": "inactive"}
{"compound": "O=[As](O)(O)c1ccc(N=Nc2ccc(O)cc2)cc1", "activity, negative = inhibition": "-6.31% [at 11.4 µM] (inactive)"}
{"compound": "c1cncc([C@@H]2CCCCN2)c1", "activity, negative = inhibition": "inactive"}
{"compound": "O=C(O)Cc1cnc[nH]1", "activity, negative = inhibition": "inactive"}
{"compound": "O=C1Nc2ccc(I)cc2/C1=C/c1cc(Br)c(O)c(Br)c1", "AC50": "12.6 µM (active)"}
{"compound": "O=C(c1ccco1)N1CCC[C@@]2(CCN(Cc3ccncc3)C2)C1", "AC50": "3.16 µM (active)"}
{"compound": "NC(N)=NCCN=C(N)N", "activity, negative = inhibition": "3.96% [at 11.4 µM] (inactive)"}
